# Reference: ChEMBL document CHEMBL3988442, “University of Dundee, Small-Polar-MMV Screening Library” (2021)
# Columns and labels:
# [1] = biological target: T1, Aspartate--tRNA(Asp/Asn) ligase (Mycobacterium tuberculosis (strain ATCC 25618 / H37Rv)) (UniProt P9WFW3); test: Assay for Asp RNA synthetase-1 from Mycobacterium tuberculosis; assay type: functional; set-up: scale not given: direction of the effect not stated beside the values; details: 30 µM; note: in the data most compounds retested in dose-response had high values
# T1 sequence (whole entry): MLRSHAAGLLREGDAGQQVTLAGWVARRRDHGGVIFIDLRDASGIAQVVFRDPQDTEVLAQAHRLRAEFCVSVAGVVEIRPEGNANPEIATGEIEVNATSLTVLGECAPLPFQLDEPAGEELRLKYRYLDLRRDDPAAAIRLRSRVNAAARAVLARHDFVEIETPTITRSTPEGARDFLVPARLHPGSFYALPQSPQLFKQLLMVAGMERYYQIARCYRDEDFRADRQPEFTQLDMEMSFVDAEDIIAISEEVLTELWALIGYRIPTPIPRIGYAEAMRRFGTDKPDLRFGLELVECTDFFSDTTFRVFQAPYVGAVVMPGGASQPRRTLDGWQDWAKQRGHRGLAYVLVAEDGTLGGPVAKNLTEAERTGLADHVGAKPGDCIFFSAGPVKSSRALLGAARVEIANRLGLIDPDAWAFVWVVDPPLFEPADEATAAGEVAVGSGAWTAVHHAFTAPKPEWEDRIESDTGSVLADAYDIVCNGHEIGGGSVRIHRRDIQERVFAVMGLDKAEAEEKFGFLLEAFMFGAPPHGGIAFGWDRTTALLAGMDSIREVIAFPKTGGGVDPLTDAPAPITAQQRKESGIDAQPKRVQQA
# [2] = biological target: Shiga toxin 2 (Escherichia coli O157:H7) (UniProt P09385+P09386); test: E. coli 0.157:H7 Shiga Toxin SOP - stx2 screening assay; assay type: functional; set-up: scale not given: direction of the effect not stated beside the values; details: 30 µM
SMILES,Percent Effect [1],Percent Effect [2]
c1cnn(CCN2CCOC(Cn3cncn3)C2)c1 (centres undefined),0.685%,-9.56%
Cc1nccn1C1CCCN(C(=O)c2ccc(N3CCCC3)nn2)C1 (centres undefined),2.5%,17.8%
CC(=O)N1CCCCC1c1cc(CO)[nH]n1 (centres undefined),-3.86%,7.89%
CC(C1CC1)N(C(=O)NCCCn1nc2ccccn2c1=O)C1CC1 (centres undefined),1.26%,-15.6%
COCc1nc2cc(NCc3ccncc3)ccc2o1,57.1%,-55.9%
CC(C)c1ncncc1C(=O)N1CCCN(Cc2cccs2)CC1,-3.79%,6.52%
O=C(C(CNCc1ccsc1)c1ccccc1)N1CCOCC1 (centres undefined),4.13%,-22.6%
CC(Cn1cccn1)NCc1csc(-c2ccccc2F)n1 (centres undefined),-4.2%,-6.96%
c1cc(CN2CCCC(c3noc(C4CC4)n3)C2)no1 (centres undefined),-0.285%,4.12%
Cc1cc(CN(C)C(=O)c2cc3c([nH]c2=O)CCCC3=O)no1,2.54%,20.8%
O=C(Cc1c[nH]c2ccccc12)N1CCN(C(=O)c2ccoc2)CC1,7.22%,-16.5%
Cc1ncc(CNC(=O)N(C)C2CCN(c3ccccc3)C2=O)s1 (centres undefined),-3.19%,24.6%
CN(Cc1ccc(F)cc1)C(=O)CN1CCCC(Cn2cncn2)C1 (centres undefined),-5.51%,5.36%
O=C(C1CCC1)N1CCN(C(=O)c2cnccn2)[C@H]2CS(=O)(=O)C[C@H]21,-2.93%,-12.2%
Cc1cc(C2CCCN2Cc2ccn(C)c(=O)c2)no1 (centres undefined),-1.63%,8.31%
c1ccc(CN2CCOCC3(CCN(C4CCOCC4)C3)C2)cc1 (centres undefined),6.57%,12.2%
O=C(NCC1CCOC1)N1CCN(Cc2ccc3c(c2)CCO3)CC1 (centres undefined),-0.0562%,28.1%
COc1cccc(-c2nc(C)c(C(=O)NC(CO)CCSC)s2)c1 (centres undefined),-3.69%,-34.8%
CN(C)C(=O)C1CN(Cc2c[nH]cn2)CCN(C2CCOCC2)C1 (centres undefined),0.313%,-8.14%
COc1cccc(CNC(CN2CCN(C)CC2)c2ccccc2)c1 (centres undefined),3.94%,-26%
COc1ccc(C2=CCN(C(=O)C3CC(=O)N(C4CC4)C3)CC2)cc1 (centres undefined),1.54%,2.8%
CC(=O)N(Cc1noc(C)n1)C1CCN(Cc2cc(C)on2)C1 (centres undefined),4.07%,11%
CCc1nnc2n1CCN(C(=O)C(C)COCc1ccccc1)C2 (centres undefined),0.562%,31.4%
Cc1cc(C)n(C2CCCN(C(=O)COCC(F)(F)F)C2)n1 (centres undefined),-4.61%,-2.74%
CN(C)c1nccc(N2CCO[C@H]3CN(CC4CCOCC4)C[C@H]32)n1,-1.41%,-89.3%
COCCn1cc2c(n1)C(CNCc1ccco1)OCC2 (centres undefined),3%,-35.6%

SMILES,Percent Effect [1],Percent Effect [2]
Cc1nc(C)n(CC2CCCN(Cc3nnc(-c4ccco4)o3)C2)n1 (centres undefined),-2.25%,-19.8%
CCOc1ccc(NC(=O)NCc2csc(NC)n2)cc1C,-0.262%,-26.6%
CCC1=N[C@@]2(CC[C@@H]3CN(C(=O)NCC(C)C)C[C@@H]32)C(=O)N1CC(C)C,4.11%,-9.55%
COCCCN(CCOC)C(=O)Nc1ccccc1Br,-10.6%,-6.69%
COCCCN1CCCN(C(C)c2nc(C3CC3)no2)CC1 (centres undefined),-9.76%,-23.4%
COc1ccccc1OCc1cc(C(=O)N2CC=CC2C(C)C)n[nH]1 (centres undefined),-0.752%,15.8%
CC(C)Oc1ncnc2c1CCN(Cc1cccs1)CC2,1.14%,17.6%
CC(=O)N1CCn2c(COCc3csc(C)n3)cnc2C1C (centres undefined),-3.29%,-18.6%
Cc1ncsc1C(=O)NC1CCN(CC(=O)N(C)C(C)(C)C#N)CC1,-2.42%,25.4%
COc1cccc2ccn(CCC(=O)N3CCCC(C(=O)O)C3)c12 (centres undefined),9.22%,-2.31%
c1ncn(CC2CCCCN2Cc2noc(C3CC3)n2)n1 (centres undefined),3.28%,26%
Cc1nc(CN2CCc3ncnc(C)c3CC2)cs1,-3.93%,-9.46%
NC(=O)C1CCN(C(=O)Cn2nc(-c3ccccc3)oc2=O)C1 (centres undefined),7.46%,-67.9%
Cc1cnn(CC2CCCCN2C(=O)c2ccnc(N(C)C)c2)c1 (centres undefined),1.07%,16.2%
CCn1cc(S(=O)(=O)N(C)Cc2c(Br)cnn2CC)c(C)n1,3.54%,13.9%
O=C(CCn1cccn1)N1CCN(CC(F)F)CC1,2.16%,15.4%
COCCN1CCN(Cc2cccc(OCC(N)=O)c2)CC1C (centres undefined),-6.54%,-6.57%
Cn1cnc2c1C(COCc1ccccc1)N(Cc1ccncc1)CC2 (centres undefined),2.91%,-1.07%
CNS(=O)(=O)c1cccc(CNc2cc(C(F)(F)F)ccn2)c1,-2.24%,27.2%
Cc1ccc(CNCCOc2ccc(S(C)(=O)=O)cc2)cc1,1.28%,-76.7%
CC(=O)c1ccccc1C(=O)NCC1(CO)CC1,2.82%,-19.8%
CC(C)C(C(=O)N1CCC(Nc2cccnn2)CC1)n1cncn1 (centres undefined),0.434%,12.4%
CNC(=O)C1CCN(C(=O)CCn2cccn2)CC1,6.32%,26%
CCc1cc(=O)[nH]c2nnc(SCC(=O)OC)n12,-8.74%,-6.54%
CCOCC(=O)N1CCC(Oc2ccc(C(F)(F)F)cn2)CC1,2.2%,12.5%
CN(C(=O)Cn1nc(-c2ccc(F)cc2)ccc1=O)C1CCS(=O)(=O)C1 (centres undefined),3.06%,1.8%

SMILES,Percent Effect [1],Percent Effect [2]
Cc1nc(C)n(CC2CCCN2CCCOc2ccc(F)cc2)n1 (centres undefined),-8.6%,0.578%
CCc1ncc2c(n1)CN(C(=O)COC)C2,2.9%,-5.79%
CCc1nccn1C1CCCN(C(=O)c2cnn(C)c2C2CC2)C1 (centres undefined),-4.23%,21.1%
O=C(NCc1ccc(-n2cncn2)nc1)c1ccoc1,3.8%,-9.83%
COC(=O)Cn1c(=O)nc2n1C(=O)N(c1ccc(Cl)cc1)C2,1.73%,-16.1%
Cc1cc(C)nc(N2CCN(C(=O)c3cc(Cl)c[nH]3)CC2)n1,1.48%,-6.42%
CCn1c(CN2CCCC2)nnc1C1CCN(Cc2ccc(C)o2)CC1,-0.695%,1.78%
CCc1ccc(O)c(C(=O)NC2CCN(Cc3ccncc3)CC2)c1,-4.26%,-67.7%
OCCn1cc(CN2CCN(CCOc3ccccc3)CC2)cn1,0.728%,13.3%
O=C(c1cnc(COc2ccccc2)nc1O)N1CCOCC1,1.28%,-10.9%
CC(C(=O)NCCOc1cccc(Cl)c1)n1cncn1 (centres undefined),4.65%,-10.9%
O=C(CCc1cccnc1)N1CCCC(n2cncn2)C1 (centres undefined),-2.66%,1.94%
O=C(Nc1nccs1)NC1CCN(Cc2ccccc2)C1 (centres undefined),-1.92%,-17.1%
Cc1cc2nc(SCC(=O)N3CCOCC3)n(CC(C)C)c(=O)c2[nH]1,11.7%,-10.1%
CCN(Cc1nc2c(cnn2C)c(=O)[nH]1)c1cccc(F)c1,1.24%,-7.65%
CCc1n[nH]c(C2CN(C(=O)c3cc4c(s3)CCCC4)CCO2)n1 (centres undefined),-1.69%,4.53%
CN(Cc1cccc(F)c1)C(=O)CN1CCCC1CCc1ccccc1 (centres undefined),-1.52%,-33.4%
CC(C)(C)C(=O)Cn1nc(-c2ccccc2F)ccc1=O,-2.79%,-9.41%
CC1CN(CC2CCCCC2)CCN1c1ccc2nncn2n1 (centres undefined),-1.32%,-96.5%
COCCO[C@H]1CCN(C(=O)c2cc(C)on2)[C@H]1Cc1ccccc1,-1.39%,-1.24%
Cc1nc(C)n(CC2CCCN2CC(=O)Nc2cc(C(C)C)no2)n1 (centres undefined),3.17%,27.8%
CCN(CC)C(=O)c1nnc2ccc(N3CCOCC3)cc2n1,-5.17%,-18.6%
CNC(=O)Nc1cc(-c2ccccc2C)nn1CCO,10.9%,-22%
Cc1scc(C(=O)N2CCC3(CC(=O)NC3=O)C2)c1-c1ccccc1 (centres undefined),0.19%,8.3%
NCc1cnn(-c2ccccc2C(=O)NCCCn2ccnc2)c1,0.581%,10.4%
CC(NCc1ccc(F)cc1)c1ccc(OCC(=O)NC2CC2)cc1 (centres undefined),0.888%,-19.1%

SMILES,Percent Effect [1],Percent Effect [2]
CCc1cnc2c(c1Nc1ccc(OC)cc1)c(=O)n(C)c(=O)n2C,0.831%,-12.8%
NC(=O)NC(=O)CCN1CCCN(c2nccs2)CC1,1.54%,-33.2%
COCc1noc(C2(c3ccc(F)cc3)CCOCC2)n1,-2.06%,-10.8%
CNC(=O)c1cc2c(nc1NCC(C)C)CCN(S(=O)(=O)C1CC1)CC2,-2.58%,1.28%
COCCN1CCN(C(=O)c2ccncc2F)Cc2cccnc21,-0.348%,-48.6%
CN(Cc1ccccn1)C1COC2(CCN(Cc3cccnc3)CC2)C1 (centres undefined),-2.07%,-24.6%
CSCCC(=O)N1CCCC1c1ccsc1 (centres undefined),2.62%,4.03%
O=C(Nc1cnccn1)[C@H]1COC[C@H]2CN(C3CCCC3)C[C@H]21,-3.53%,8.55%
N#Cc1cccc(S(=O)(=O)NC(=O)COC2CCCC2)c1,1.85%,-31%
O=S1(=O)COCCN1Cc1ccc(Cl)c(F)c1,2.49%,-5.38%
CN(c1ccc(F)c(F)c1)S(=O)(=O)c1cc(C(=O)O)cs1,1.3%,20.8%
CNS(=O)(=O)c1cccc(C(C)NCc2ccccc2)c1 (centres undefined),-1.42%,-14.4%
Cc1ccc(NC(=O)NC(C)c2nc[nH]n2)s1 (centres undefined),3.94%,17.2%
Cc1nc(N2CCCC2)nc2c1CCN(Cc1ccco1)CC2,8.76%,-55.7%
Cc1ccc2cc(CNCCCO)c(=O)[nH]c2c1,-1.41%,-9.65%
CCCc1n[nH]c(C2CN(Cc3nnc(C4CC4)o3)CCO2)n1 (centres undefined),-8.48%,-20.6%
Cn1cccc1-c1cc(C(=O)N2CCCC2c2cccnc2)[nH]n1 (centres undefined),2.57%,4.82%
COc1cccc(F)c1C(=O)N1C[C@@H](CN(C)CCO)[C@@H](CO)C1,-0.268%,-11.4%
CN(CC(F)(F)F)C(=O)C1CSCN1C(=O)OC(C)(C)C (centres undefined),2.82%,-9.84%
Cc1nc(CN2CCCC(NCCOCC(F)(F)F)C2)no1 (centres undefined),-8.65%,-8.56%
CC(C)Cc1noc(CN2CCN(C(=O)c3cccc(F)c3)CC2)n1,-0.41%,-17.7%
COc1ccc(Nc2nc3c(C)nn(C)c3c(=O)n2C)c(OC)c1,6.63%,-34.2%
O=C(c1cccnc1)N1C[C@@H]2CC[C@H](C1)N(Cc1cccc(Cl)c1F)C2,9.03%,-10.5%
CS(=O)(=O)NC[C@H]1OC[C@@H]2CCN(Cc3ccc(F)cc3)C[C@@H]21,0.903%,-21.2%
